Reference: the supplement of paper PMC10105736
A number with no mark means an inactive call.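 The calls were made as follows: active = MAPPIT score above the 99th percentile of random reference set scores in the same batch; inactive = at or below it.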

Experiments:
Assay in all cases: MAPPIT interaction score (arbitrary units); higher = stronger binary interaction signal, active = hit call of the paper
[1] = test system: CG3703; conditions: MAPPIT configuration: N-N; pair source set: Finley_Y2H
[2] = test system: CG17377; conditions: MAPPIT configuration: N-C; pair source set: screen_4
[3] = test system: CG32817; conditions: MAPPIT configuration: N-N; pair source set: screen_2
[4] = test system: Mst87F; conditions: MAPPIT configuration: N-N; pair source set: screen_2
[5] = test system: CG1640; conditions: MAPPIT configuration: N-C; pair source set: screen_4
[6] = test system: Pex5; conditions: MAPPIT configuration: N-N; pair source set: Curagen_low_conf
[7] = test system: Atg1; conditions: MAPPIT configuration: N-N; pair source set: Finley_Y2H
[8] = test system: CG2120; conditions: MAPPIT configuration: N-C; pair source set: screen_3
[9] = test system: Odj; conditions: MAPPIT configuration: N-N; pair source set: screen_2
[10] = test system: caup; conditions: MAPPIT configuration: N-C; pair source set: screen_3
[11] = test system: CG5111; conditions: MAPPIT configuration: N-C; pair source set: screen_3
[12] = test system: CG14044; conditions: MAPPIT configuration: N-N; pair source set: Finley_Y2H
[13] = test system: CG46385; conditions: MAPPIT configuration: N-N; pair source set: screen_1
[14] = test system: CG7011; conditions: MAPPIT configuration: N-N; pair source set: Lit-BS-16
[15] = test system: CG3517; conditions: MAPPIT configuration: N-N; pair source set: screen_1
[16] = test system: CG12567; conditions: MAPPIT configuration: N-N; pair source set: Finley_Y2H
[17] = test system: mRpL47; conditions: MAPPIT configuration: N-N; pair source set: Finley_Y2H
[18] = test system: C15; conditions: MAPPIT configuration: N-N; pair source set: Lit-BS-16
[19] = test system: CG14985; conditions: MAPPIT configuration: N-N; pair source set: screen_2
[20] = test system: CG31406; conditions: pair source set: RRS
[21] = test system: Hakai; conditions: MAPPIT configuration: N-N; pair source set: DPIM
[22] = test system: Lkb1; conditions: MAPPIT configuration: N-N; pair source set: DPIM
[23] = test system: RnrS; conditions: MAPPIT configuration: N-N; pair source set: DPIM
[24] = test system: bai; conditions: MAPPIT configuration: N-N; pair source set: DPIM
[25] = test system: mRpS24; conditions: MAPPIT configuration: N-N; pair source set: DPIM
[26] = test system: scf; conditions: MAPPIT configuration: N-N; pair source set: DPIM
[27] = test system: CG15545; conditions: MAPPIT configuration: N-N; pair source set: Curagen_low_conf
[28] = test system: CG44250; conditions: MAPPIT configuration: N-N; pair source set: screen_2
[29] = test system: lwr; conditions: MAPPIT configuration: N-N
[30] = test system: CG4619; conditions: MAPPIT configuration: N-N; pair source set: DPIM
[31] = test system: CG31740; conditions: MAPPIT configuration: N-N; pair source set: screen_2
[32] = test system: CG4250; conditions: MAPPIT configuration: N-C; pair source set: screen_4
[33] = test system: lms; conditions: MAPPIT configuration: N-N; pair source set: screen_1
[34] = test system: Arpc3A; conditions: pair source set: Lit-BM-16
[35] = test system: CG4116; conditions: MAPPIT configuration: N-N; pair source set: Curagen_high_conf
[36] = test system: CG1607; conditions: MAPPIT configuration: N-N; pair source set: DPIM
[37] = test system: CG8997; conditions: MAPPIT configuration: N-N; pair source set: Finley_Y2H
[38] = test system: CG8173; conditions: MAPPIT configuration: N-N; pair source set: screen_1
[39] = test system: Vsx2; conditions: MAPPIT configuration: N-N; pair source set: screen_2
[40] = test system: CG9132; conditions: MAPPIT configuration: N-N; pair source set: Finley_Y2H
[41] = test system: CG9536; conditions: MAPPIT configuration: N-N; pair source set: DPIM
[42] = test system: Ktl; conditions: MAPPIT configuration: N-N; pair source set: screen_2
[43] = test system: Tina-1; conditions: MAPPIT configuration: N-N; pair source set: DPIM
[44] = test system: CG9775; conditions: MAPPIT configuration: N-N; pair source set: DPIM
[45] = test system: CG9986; conditions: MAPPIT configuration: N-N; pair source set: Lit-BS-16
[46] = test system: HP1e; conditions: MAPPIT configuration: N-N; pair source set: Lit-BS-16
[47] = test system: CkIIalpha; conditions: MAPPIT configuration: N-N; pair source set: Lit-BM-16
[48] = test system: Doa; conditions: MAPPIT configuration: N-N; pair source set: Finley_Y2H
[49] = test system: Smg6; conditions: MAPPIT configuration: N-N; pair source set: Finley_Y2H
[50] = test system: Srp54; conditions: MAPPIT configuration: N-N; pair source set: Finley_Y2H
[51] = test system: D; conditions: MAPPIT configuration: N-N; pair source set: Finley_Y2H
[52] = test system: Eno; conditions: MAPPIT configuration: N-N; pair source set: Lit-BM-16
[53] = test system: MESK2; conditions: MAPPIT configuration: N-N; pair source set: Lit-BS-16
[54] = test system: Gmppa; conditions: MAPPIT configuration: N-N; pair source set: Curagen_high_conf
[55] = test system: Mlf; conditions: pair source set: Lit-BM-16
[56] = test system: Nost; conditions: MAPPIT configuration: N-N; pair source set: Curagen_high_conf
[57] = test system: Nup50; conditions: pair source set: Lit-BM-16
[58] = test system: Nup93-1; conditions: MAPPIT configuration: N-N; pair source set: Curagen_low_conf
[59] = test system: apt; conditions: MAPPIT configuration: N-N; pair source set: Curagen_low_conf
[60] = test system: PAN3; conditions: MAPPIT configuration: N-N; pair source set: screen_1
[61] = test system: l(3)05822; conditions: MAPPIT configuration: N-N; pair source set: screen_2
[62] = test system: mad2; conditions: MAPPIT configuration: N-N; pair source set: Finley_Y2H
[63] = test system: PGAP5; conditions: MAPPIT configuration: N-N; pair source set: Finley_Y2H
[64] = test system: Prx2; conditions: MAPPIT configuration: N-N; pair source set: Curagen_high_conf
[65] = test system: Reph; conditions: MAPPIT configuration: N-C; pair source set: Lit-BM-16
[66] = test system: RfC3; conditions: pair source set: Lit-BM-16
[67] = test system: Sec24CD; conditions: MAPPIT configuration: N-N; pair source set: Lit-BS-16
[68] = test system: Src64B; conditions: MAPPIT configuration: N-N; pair source set: Lit-BS-16
[69] = test system: chn; conditions: MAPPIT configuration: N-N; pair source set: Curagen_low_conf
[70] = test system: pan; conditions: MAPPIT configuration: N-N; pair source set: Finley_Y2H
[71] = test system: su(Hw); conditions: MAPPIT configuration: N-N; pair source set: DPIM
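Also: HEK293T cells with Epo stimulation, STAT-responsive firefly luciferase reporter, fold induction versus unstimulated cells divided by the larger fold induction of two negative controls lacking either bait or prey.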

SmB, sequence (chain, as listed by the source): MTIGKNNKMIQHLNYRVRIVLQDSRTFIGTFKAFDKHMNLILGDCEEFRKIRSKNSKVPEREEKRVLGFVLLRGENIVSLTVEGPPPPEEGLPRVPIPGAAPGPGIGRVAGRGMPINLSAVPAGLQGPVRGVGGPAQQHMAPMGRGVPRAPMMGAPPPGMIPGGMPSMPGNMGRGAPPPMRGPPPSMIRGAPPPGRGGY
Doa, sequence (chain, as listed by the source): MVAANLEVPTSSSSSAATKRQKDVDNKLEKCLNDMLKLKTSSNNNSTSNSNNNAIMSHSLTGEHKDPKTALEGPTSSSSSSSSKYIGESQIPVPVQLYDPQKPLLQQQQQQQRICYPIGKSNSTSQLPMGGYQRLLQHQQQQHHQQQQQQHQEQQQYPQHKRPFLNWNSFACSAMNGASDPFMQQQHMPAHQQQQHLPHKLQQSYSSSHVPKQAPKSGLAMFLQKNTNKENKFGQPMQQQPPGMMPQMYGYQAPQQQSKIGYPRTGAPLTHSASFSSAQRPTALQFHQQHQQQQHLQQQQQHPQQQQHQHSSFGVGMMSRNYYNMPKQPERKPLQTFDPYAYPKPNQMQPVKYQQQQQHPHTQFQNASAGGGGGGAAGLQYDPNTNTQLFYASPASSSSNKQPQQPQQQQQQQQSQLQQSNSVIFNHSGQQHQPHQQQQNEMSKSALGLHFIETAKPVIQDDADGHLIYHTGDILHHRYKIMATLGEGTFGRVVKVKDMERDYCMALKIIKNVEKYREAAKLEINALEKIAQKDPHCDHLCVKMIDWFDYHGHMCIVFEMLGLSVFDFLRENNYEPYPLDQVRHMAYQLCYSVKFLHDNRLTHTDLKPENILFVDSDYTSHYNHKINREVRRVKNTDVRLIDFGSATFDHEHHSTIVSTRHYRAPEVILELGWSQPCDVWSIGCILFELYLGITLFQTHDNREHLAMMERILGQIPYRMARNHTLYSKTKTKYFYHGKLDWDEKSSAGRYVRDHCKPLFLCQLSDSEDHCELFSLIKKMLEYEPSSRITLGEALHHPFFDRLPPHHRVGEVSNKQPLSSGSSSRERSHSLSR
Gsc, sequence (chain, as listed by the source): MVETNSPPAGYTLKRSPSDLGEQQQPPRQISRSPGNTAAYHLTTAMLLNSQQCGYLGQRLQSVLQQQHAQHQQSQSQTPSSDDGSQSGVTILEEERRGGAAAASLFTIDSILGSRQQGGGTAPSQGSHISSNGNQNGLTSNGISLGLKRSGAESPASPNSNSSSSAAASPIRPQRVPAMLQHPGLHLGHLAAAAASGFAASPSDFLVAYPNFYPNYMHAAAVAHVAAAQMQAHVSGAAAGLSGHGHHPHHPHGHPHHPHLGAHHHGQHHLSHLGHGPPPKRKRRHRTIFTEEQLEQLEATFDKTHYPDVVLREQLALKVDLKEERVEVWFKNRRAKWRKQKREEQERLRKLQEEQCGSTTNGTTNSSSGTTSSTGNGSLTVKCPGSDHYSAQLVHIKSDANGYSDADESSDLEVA
dsx, sequence (chain, as listed by the source): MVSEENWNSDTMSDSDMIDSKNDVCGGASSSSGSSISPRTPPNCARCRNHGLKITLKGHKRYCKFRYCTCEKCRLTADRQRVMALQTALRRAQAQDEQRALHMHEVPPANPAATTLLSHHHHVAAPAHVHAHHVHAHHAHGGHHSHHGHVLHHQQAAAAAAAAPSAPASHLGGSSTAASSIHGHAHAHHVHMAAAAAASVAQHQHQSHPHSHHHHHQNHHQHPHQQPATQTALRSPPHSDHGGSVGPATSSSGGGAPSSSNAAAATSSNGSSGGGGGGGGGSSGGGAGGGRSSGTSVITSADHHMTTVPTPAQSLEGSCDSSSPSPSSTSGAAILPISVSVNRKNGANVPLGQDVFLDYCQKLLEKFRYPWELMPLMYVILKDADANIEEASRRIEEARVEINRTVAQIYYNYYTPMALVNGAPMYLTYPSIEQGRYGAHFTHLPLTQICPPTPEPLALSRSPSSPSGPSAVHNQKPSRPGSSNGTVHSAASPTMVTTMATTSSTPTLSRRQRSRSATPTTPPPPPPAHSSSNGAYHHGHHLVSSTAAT
bowl, sequence (chain, as listed by the source): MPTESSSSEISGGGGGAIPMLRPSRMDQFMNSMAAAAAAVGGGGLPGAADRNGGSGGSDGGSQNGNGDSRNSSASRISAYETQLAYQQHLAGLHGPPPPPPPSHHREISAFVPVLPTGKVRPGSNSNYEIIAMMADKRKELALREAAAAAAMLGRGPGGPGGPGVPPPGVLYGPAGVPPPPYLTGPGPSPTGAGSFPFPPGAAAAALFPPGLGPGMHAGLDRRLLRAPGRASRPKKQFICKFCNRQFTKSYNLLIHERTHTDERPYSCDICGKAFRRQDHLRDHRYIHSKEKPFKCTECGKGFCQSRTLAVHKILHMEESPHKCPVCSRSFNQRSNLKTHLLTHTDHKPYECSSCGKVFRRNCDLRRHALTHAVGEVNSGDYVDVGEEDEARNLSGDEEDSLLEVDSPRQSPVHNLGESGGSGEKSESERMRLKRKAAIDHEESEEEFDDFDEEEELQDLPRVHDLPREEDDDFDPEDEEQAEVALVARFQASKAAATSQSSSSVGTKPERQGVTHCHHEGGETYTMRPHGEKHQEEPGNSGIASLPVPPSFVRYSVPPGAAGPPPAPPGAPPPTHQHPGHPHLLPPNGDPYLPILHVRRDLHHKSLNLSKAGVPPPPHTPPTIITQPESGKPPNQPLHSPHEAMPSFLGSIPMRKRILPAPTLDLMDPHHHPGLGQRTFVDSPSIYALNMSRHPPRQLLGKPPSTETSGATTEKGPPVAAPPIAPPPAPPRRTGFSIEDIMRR
Hsc70-1, sequence (chain, as listed by the source): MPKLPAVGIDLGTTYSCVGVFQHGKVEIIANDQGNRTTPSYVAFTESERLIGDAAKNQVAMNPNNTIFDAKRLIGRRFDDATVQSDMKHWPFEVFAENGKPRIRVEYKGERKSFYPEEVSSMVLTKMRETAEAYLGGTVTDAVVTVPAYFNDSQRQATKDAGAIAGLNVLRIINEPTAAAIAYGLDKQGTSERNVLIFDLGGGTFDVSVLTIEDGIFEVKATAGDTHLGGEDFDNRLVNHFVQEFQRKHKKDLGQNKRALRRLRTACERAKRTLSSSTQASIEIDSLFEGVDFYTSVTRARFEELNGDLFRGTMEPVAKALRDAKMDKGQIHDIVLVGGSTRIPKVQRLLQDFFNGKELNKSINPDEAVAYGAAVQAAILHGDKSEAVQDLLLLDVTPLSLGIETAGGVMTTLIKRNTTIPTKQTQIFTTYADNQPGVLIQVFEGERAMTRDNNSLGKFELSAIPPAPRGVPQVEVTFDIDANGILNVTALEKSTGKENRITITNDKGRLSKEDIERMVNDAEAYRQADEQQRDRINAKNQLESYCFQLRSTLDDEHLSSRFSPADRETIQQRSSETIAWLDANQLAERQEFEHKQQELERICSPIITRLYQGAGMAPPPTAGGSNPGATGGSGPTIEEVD
prd, sequence (chain, as listed by the source): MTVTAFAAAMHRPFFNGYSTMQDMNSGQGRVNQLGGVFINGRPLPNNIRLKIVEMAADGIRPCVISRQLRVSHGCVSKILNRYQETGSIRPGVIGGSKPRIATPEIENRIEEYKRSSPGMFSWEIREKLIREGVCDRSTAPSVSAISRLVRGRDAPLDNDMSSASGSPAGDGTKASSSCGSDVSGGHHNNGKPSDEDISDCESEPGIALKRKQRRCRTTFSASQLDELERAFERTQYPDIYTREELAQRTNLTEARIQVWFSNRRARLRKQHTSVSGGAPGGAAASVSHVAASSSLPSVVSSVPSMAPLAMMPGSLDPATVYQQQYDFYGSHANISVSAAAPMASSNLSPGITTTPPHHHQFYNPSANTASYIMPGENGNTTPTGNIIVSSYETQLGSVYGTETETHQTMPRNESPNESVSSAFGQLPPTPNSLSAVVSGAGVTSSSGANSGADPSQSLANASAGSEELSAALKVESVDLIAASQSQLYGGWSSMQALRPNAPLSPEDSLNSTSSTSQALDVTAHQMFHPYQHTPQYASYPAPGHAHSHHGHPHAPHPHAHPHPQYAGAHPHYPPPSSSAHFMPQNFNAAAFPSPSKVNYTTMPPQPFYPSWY
Pen, sequence (chain, as listed by the source): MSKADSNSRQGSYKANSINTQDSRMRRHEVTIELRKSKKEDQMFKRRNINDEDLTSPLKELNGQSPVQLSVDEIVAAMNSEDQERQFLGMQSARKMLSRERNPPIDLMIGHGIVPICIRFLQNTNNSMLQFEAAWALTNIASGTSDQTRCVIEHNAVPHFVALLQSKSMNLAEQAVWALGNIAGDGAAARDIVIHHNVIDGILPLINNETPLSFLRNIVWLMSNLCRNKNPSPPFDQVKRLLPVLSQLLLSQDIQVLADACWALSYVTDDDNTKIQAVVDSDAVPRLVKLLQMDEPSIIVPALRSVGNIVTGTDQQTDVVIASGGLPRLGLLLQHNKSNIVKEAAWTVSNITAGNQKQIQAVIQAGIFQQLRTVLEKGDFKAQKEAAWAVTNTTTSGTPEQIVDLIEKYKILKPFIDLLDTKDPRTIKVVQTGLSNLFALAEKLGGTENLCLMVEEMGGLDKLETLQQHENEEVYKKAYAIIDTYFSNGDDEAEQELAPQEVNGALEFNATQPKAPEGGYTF
Hrb98DE, sequence (chain, as listed by the source): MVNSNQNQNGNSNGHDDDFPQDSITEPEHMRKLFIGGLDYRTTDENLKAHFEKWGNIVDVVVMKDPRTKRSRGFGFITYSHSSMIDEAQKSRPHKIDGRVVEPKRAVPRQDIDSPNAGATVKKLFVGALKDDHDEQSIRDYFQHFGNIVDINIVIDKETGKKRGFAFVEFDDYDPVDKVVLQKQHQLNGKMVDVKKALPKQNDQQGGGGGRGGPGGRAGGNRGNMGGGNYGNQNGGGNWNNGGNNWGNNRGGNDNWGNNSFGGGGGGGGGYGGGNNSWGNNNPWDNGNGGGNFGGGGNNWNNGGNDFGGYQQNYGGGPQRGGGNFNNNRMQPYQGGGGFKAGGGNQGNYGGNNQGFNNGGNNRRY
RpL39, sequence (chain, as listed by the source): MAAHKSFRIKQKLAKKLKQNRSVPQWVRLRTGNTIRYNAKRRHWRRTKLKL

gsb-n was tested, and the MAPPIT interaction score [1] was 0.258.
For dsx, the MAPPIT interaction score [2] was 2.14, the MAPPIT interaction score [3] was 2.31 and the MAPPIT interaction score [4] was 4.59 (active).
With Acam the MAPPIT interaction score [5] was 0.679 and the MAPPIT interaction score [6] was 0.715.
Substance Rbp6 has an MAPPIT interaction score [7] of 0.221.
bowl showed an MAPPIT interaction score [8] of 0.273, an MAPPIT interaction score [9] of -0.226 and an MAPPIT interaction score [10] of -0.0689.
With Abd-B the MAPPIT interaction score [11] was 1.34.
Work on zen yielded an MAPPIT interaction score [12] of 1.38.
In the case of Poxm, the MAPPIT interaction score [13] is reported as 1.84 and the MAPPIT interaction score [14] is reported as 0.0698.
For e(y)3, the MAPPIT interaction score [15] was 3.82 (active).
prd showed an MAPPIT interaction score [16] of 2.65 and an MAPPIT interaction score [17] of 0.0739.
bsh showed an MAPPIT interaction score [18] of 0.102.
Vps60 showed an MAPPIT interaction score [19] of 0.0854.
Work on Hsc70-1 yielded an MAPPIT interaction score ([20]; MAPPIT configuration: N-C) of 1.43, an MAPPIT interaction score ([20]; MAPPIT configuration: N-N) of -0.111 and an MAPPIT interaction score [21] of 0.323. The MAPPIT interaction score [22] was -0.0906, the MAPPIT interaction score [23] was 1 and the MAPPIT interaction score [24] was -0.235. For the same substance, the MAPPIT interaction score [25] was -0.169 and the MAPPIT interaction score [26] was 1.56.
RpL23 showed an MAPPIT interaction score [27] of 0.083.
Work on cher yielded an MAPPIT interaction score [28] of 0.155 and an MAPPIT interaction score ([29]; pair source set: DPIM) of -0.358.
For pnr, the MAPPIT interaction score [30] was 3.3 (active).
With Gsc the MAPPIT interaction score [31] was 3.16 (active), the MAPPIT interaction score [32] was 1.43 and the MAPPIT interaction score [33] was -0.637.
Substance Arpc2 has an MAPPIT interaction score ([34]; MAPPIT configuration: N-C) of 2.37 and an MAPPIT interaction score ([34]; MAPPIT configuration: N-N) of 0.165.
Work on SmD1 yielded an MAPPIT interaction score [35] of -0.319.
For Fmr1, the MAPPIT interaction score [36] was 0.0271.
With lark the MAPPIT interaction score [37] was 1.37.
In the case of otp, the MAPPIT interaction score [38] is reported as -0.108 and the MAPPIT interaction score [39] is reported as -0.232.
Substance Gyc89Da has an MAPPIT interaction score [40] of 0.702.
For Arf1, the MAPPIT interaction score [41] was 0.397, the MAPPIT interaction score [42] was 2.35 and the MAPPIT interaction score [43] was 0.274.
RpL4 was tested, and the MAPPIT interaction score [44] was -0.331.
Hsp70Aa was tested, and the MAPPIT interaction score [45] was 0.269 and the MAPPIT interaction score [46] was 0.126.
For CkIIbeta, the MAPPIT interaction score [47] was 3.04 (active).
Doa gave an MAPPIT interaction score [48] of 1.07, an MAPPIT interaction score [49] of 1.25 and an MAPPIT interaction score [50] of -1.75. For the same substance, the MAPPIT interaction score ([29]; pair source set: Finley_Y2H) was -1.12.
Substance RpL39 has an MAPPIT interaction score [51] of -0.321.
In the case of Cyp1, the MAPPIT interaction score [52] is reported as 0.063 and the MAPPIT interaction score [53] is reported as 0.0293.
With Gmppb the MAPPIT interaction score [54] was 1.26.
In the case of DnaJ-1, the MAPPIT interaction score ([55]; MAPPIT configuration: N-C) is reported as 1.44 and the MAPPIT interaction score ([55]; MAPPIT configuration: N-N) is reported as 0.787.
Src42A gave an MAPPIT interaction score [56] of 1.25.
With Pen the MAPPIT interaction score ([57]; MAPPIT configuration: N-C) was 0.849 and the MAPPIT interaction score ([57]; MAPPIT configuration: N-N) was 0.121.
Hrb98DE was tested, and the MAPPIT interaction score [58] was -0.403 and the MAPPIT interaction score [59] was -0.399.
For SmB, the MAPPIT interaction score [60] was -0.24, the MAPPIT interaction score [61] was 0.0651 and the MAPPIT interaction score [62] was -0.029.
Dfd was tested, and the MAPPIT interaction score [63] was 0.749.
Srx gave an MAPPIT interaction score [64] of -0.16.
For mnb, the MAPPIT interaction score [65] was 1.38.
With RfC4 the MAPPIT interaction score ([66]; MAPPIT configuration: N-C) was 3.58 and the MAPPIT interaction score ([66]; MAPPIT configuration: N-N) was 6.38 (active).
Substance Jon99Cii has an MAPPIT interaction score [67] of -0.28.
With Pgi the MAPPIT interaction score [68] was -0.233.
Work on Hsp83 yielded an MAPPIT interaction score [69] of 0.266.
Cdk5 gave an MAPPIT interaction score [70] of -0.4.
Non1 showed an MAPPIT interaction score [71] of 0.589.
